SMN2 splice up – SMN2 splice variant enhancement; HEK293 SMN2-luciferase splicing reporter, luminescence, 30-36 h; 2.8% of 210,000 active; Potency, µM (series often up to 46.1 µM), inactives show at the highest dose activity change, positive = activation, actives largely listed as activators; note: % of control where 0% means no effect; nearly all actives have a fitted effect of over 55% in size
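HEK293 cells carry an SMN2 minigene-luciferase reporter in which exon 7 inclusion puts luciferase in frame. Cells were seeded at 2000 cells/well, attached for 10-12 hours, then exposed to compounds for 30-36 hours at 37C before ONE-Glo luminescence.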
NPC1 prom act – activators of NPC1 promoter; Potency, µM (doses to about 9.22 µM), inactives show at the top dose activation, usual class: activators; 2.4% of 320,000 active; Huh7 NPC1 promoter luciferase reporter, 24 h; note: % of control where 0% means no effect; nearly all actives have a fitted effect of over 60% in size
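Huh7 cells stably carrying NPC1 promoter–luciferase, plated in Opti-MEM with 10% FBS for 2 h, were exposed to compound in DMSO for 24 h at 37 °C; luciferase reagent was added for 10 min and luminescence read.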
ELG1 genotoxic – induces genotoxicity in HEK293T cells with luciferase-tagged ELG1; HEK293T ELG1-luciferase reporter, luminescence, 16 h; Potency, µM (series often up to 46 µM), inactives show top-dose activity change, positive = activation, most hits filed as activators; 1.3% of 330,000 active; AID 504466; note: % of control where 0% means no effect; nearly all actives have a fitted effect of over 60% in size
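16 hr compound incubation (37 °C, 5% CO2) of HEK293T cells carrying luciferase-tagged ELG1; luciferase then measured by ONE-Glo luminescence after 30 min at RT.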
KinaseGlo FLuc – Kinase-Glo luciferase inhibition (counter-screen); Q27757; Kinase-Glo luciferase, ATP luminescence, 8 min; Potency, µM (series often up to 38.3 µM), for the others: at the top dose activity change, negative = inhibition, actives largely listed as inhibitors; 0.28% of 200,000 active; AID 1379; note: % is set by controls: 0 for no effect and ±100 for the full control effect; nearly all actives have a fitted effect of over 60% in size
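Inhibition of Kinase-Glo luciferase light generation was assessed at 10 uM ATP in pH 7.2 imidazole buffer, with luminescence measured after eight minutes at ambient temperature.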
Rab9 prom act – activators of Rab9 promoter; Huh7 Rab9 promoter-luciferase reporter, luminescence, 24 h; Potency, µM (series often up to 9.22 µM), for inactives: at the top dose activation, negative = inhibition, usual class: activators; 2.8% of 320,000 active; note: % of control where 0% means no effect; nearly all actives have a fitted effect of over 60% in size
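Cells were plated at 1500 per well in reduced-serum medium with 10% FBS and left 2 h. Compound in DMSO was then added for 24 h at 37 °C. Reporter signal was read by luminescence after 10 min with luciferase detection reagent.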
FLuc counter – firefly luciferase modulation, counter-screen for miR-21 project. purified FLuc, Km substrates, luminescence inhibition. Potency, µM (highest dose often 57.5 µM), without a hit: at the highest dose activity change, negative = inhibition, hits mostly inhibitors. 6.9% of 360,000 active. AID 588342;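 note: plate controls were vehicle for no effect and reference inhibitor for full effect; nearly all actives have a fitted effect of over 55% in size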
Target sequence (P08659 whole entry, looked up): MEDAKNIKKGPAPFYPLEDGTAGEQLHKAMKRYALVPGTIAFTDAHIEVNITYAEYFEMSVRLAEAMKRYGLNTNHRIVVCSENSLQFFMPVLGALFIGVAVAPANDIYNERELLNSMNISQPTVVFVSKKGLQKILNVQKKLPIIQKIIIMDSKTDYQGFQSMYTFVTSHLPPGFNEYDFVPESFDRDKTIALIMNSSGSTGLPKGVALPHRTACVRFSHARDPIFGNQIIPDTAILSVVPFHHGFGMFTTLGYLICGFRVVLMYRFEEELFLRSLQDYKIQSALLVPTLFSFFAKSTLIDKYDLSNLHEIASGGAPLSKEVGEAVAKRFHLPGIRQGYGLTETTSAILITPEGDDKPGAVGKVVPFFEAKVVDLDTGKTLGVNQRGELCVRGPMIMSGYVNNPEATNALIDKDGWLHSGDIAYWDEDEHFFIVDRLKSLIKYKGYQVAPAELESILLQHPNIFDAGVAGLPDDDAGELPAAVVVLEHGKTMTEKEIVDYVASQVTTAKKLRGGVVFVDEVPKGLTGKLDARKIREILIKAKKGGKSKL
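Purified P. pyralis luciferase, 10 nM final, with Km-level 10 uM D-luciferin and 10 uM ATP in 50 mM Tris acetate pH 7.5, 10 mM Mg acetate, 0.01% Tween-20, 0.05% BSA; 6-point qHTS titration about 60 µM downward; luminescence read.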
Numbers without * were called inactive; ? = inconclusive; . = not tested or not shown; [ ] = dose if it differs, or a comment. This is a sample that favours compounds with a hit; in the whole collection about 7.5% have one here. Calls come from the whole dose curve; as a rule, active = well fitted curve in the direction sought with a large enough effect; inconclusive = small, poorly fitted or top-dose-only effect, or another doubt; inactive = no such curve, though single readings can be large; an effect the other way counts as inactive or inconclusive. Potency is the fitted concentration of half-maximal effect.

SMILES | SMN2 splice up | NPC1 prom act | ELG1 genotoxic | KinaseGlo FLuc | Rab9 prom act | FLuc counter
Cc1cc(N2CCCCC2)n2nc(C)c(-c3ccccc3)c2n1 | . | 9.2% | -2.1% | . | 7.9% | 19µM*
CCOC(=O)c1nn(-c2ccc(Cl)cc2)cc1O | . | ? | ? | . | ? | 10.7µM*
Cc1nn(C)c2c1c(C(F)(F)F)cc(=O)n2C(C)C(=O)NCCc1ccc(Cl)cc1 (stereo not drawn) | . | . | . | . | . | -7.6%
CCCCN(C)C(=O)c1cc2cc3ccc(OC)cc3nc2o1 | . | 3.98µM* | ? | . | 3.55µM* | 3.79µM*
Cn1c(=O)cc(OCC(=O)NCCCN2CCN(Cc3ccccc3)CC2)c2ccccc21 | ? | -0.2% | 18.4µM* | 1.5% | 0.4% | 1.7%
O=C(O)c1ccc(C(=O)O)c(C(=O)Nc2ccc3c(c2)Cc2ccccc2-3)c1 | 11.3%[9.22 µM] | . | . | -6.0%[7.66 µM] | . | .
Cc1c(CCC(=O)N2CCC(C(=O)O)CC2)c(=O)oc2cc3oc4c(c3cc12)CCCC4 | . | 0.3% | 0.0% | . | 5.0% | 10.7µM*
O=C(/C=C/c1c(F)cccc1Cl)Nc1ccc(S(=O)(=O)Nc2ncccn2)cc1 | . | 0.2% | 11.4% | . | -2.6% | ?
CN1CCN(CC2(O)CCN(S(=O)(=O)c3ccc(Cl)cc3)CC2)CC1 | -8.6% | -1.6% | -2.4% | 0.0% | -7.6% | 0.9%
O=C(c1cc(COc2ccc(F)cc2Cl)on1)N1CCSCC1 | . | 2.82µM* | ? | . | 3.98µM* | 10.7µM*
CCOC(=O)CSc1nc(-c2ccccc2)cc(C(F)(F)F)c1C#N | 4.2% | . | . | . | . | -0.5%
Cc1c(NC(=O)c2ncn[nH]2)cccc1-c1nc2ccccc2s1 | 8.4% | 18.9% | 1.4% | -3.3% | 22.4% | 4.26µM*
CCC1(c2ccc(F)cc2)NC(=O)N(CC(=O)Nc2cc(C)on2)C1=O (stereo not drawn) | . | -4.5% | 0.1% | . | -3.2% | -0.5%
O=C(COc1ccc(Br)cc1Br)NC1CCS(=O)(=O)C1 (stereo not drawn) | . | -2.8% | 17.3% | . | 1.6% | -2.8%
O=C(Nc1ccc(N2CCOCC2)cc1N1CCOCC1)c1cccs1 | 2.9% | 2.4% | -0.3% | 0.2% | -1.4% | -12.5%
Cc1ccc2nc(SCn3nnc4ccccc4c3=O)[nH]c2c1 | 2.82µM* | 2.51µM* | ? | -3.2% | 1.78µM* | 4.78µM*
Oc1c(Cl)cc(Cl)cc1/C=C/c1ccc2cccc(O)c2n1 | -20.1% | -34.9% | -15.4% | 1.9% | -32.1% | ?
COC(=O)c1nn(-c2ccc(-c3ccccc3)cc2)cc1O | ? | ? | 12.9% | -13.4% | ? | 0.338µM*
Oc1ccc(-c2cnc(-c3ccc(O)cc3)nc2)cc1 | . | 1.12µM* | 2.91µM* | . | ? | 1.07µM*
COCCn1c(SCC(=O)NC2CC2)nc2ccccc21 | . | -0.2% | 5.7% | . | -6.0% | .
N/C(=N\OC(=O)c1cccc(Br)c1)c1ccncc1 | 16.6% | 24.6% | ? | -1.2% | 20.3% | 12µM*
CNC(=O)c1sc(-c2ccc(Cl)cc2)nc1C | ? | . | . | -3.9% | . | 15.1µM*
Cc1cccc(NC2=NC(C)(C)N=C(N)N2)c1C | 0.0% | 1.1% | 3.6% | 3.4% | 2.2% | 5.9%
CSc1nc2ccc(NC(=O)c3ccco3)cc2s1 | . | 2.82µM* | 8.2µM* | . | 2.51µM* | 9.53µM*
COc1ccc(-n2c(C)cc(/C=C3/SC(=S)N(C)C3=O)c2C)cc1 | -19.1% | ? | 10.3µM* | -1.5% | ? | 3.38µM*
COc1ccc2cc(C(=O)N/N=C/c3cc(OC)c(OC)c(OC)c3)[nH]c2c1 | . | 0.6% | -6.4% | . | -2.0% | 6.75µM*
CCN1/C(=C/C=C/C=C/C=C/c2sc3ccccc3[n+]2CC)Sc2ccccc21 | . | -36.7% | -10.4% | . | -39.8% | ?
CCOC(=O)c1[nH]c2ccc(F)cc2c1NC(=O)c1ccccc1C(=O)O | . | 18.2% | 11.2% | . | 6.1% | -18.6%
COc1cc(C(=O)Nc2ccc(Cl)c(-c3nc4ncccc4o3)c2)cc(OC)c1OC | -8.1% | . | . | . | . | 0.7%
